# HT1080NT lethal: qHTS for induction of synthetic lethality in tumor cells producing 2HG: qHTS for the HT-1080-NT fibrosarcoma cell line | HT-1080-NT fibrosarcoma viability, CellTiter-Glo ATP luminescence, 48 h | AID 686970, 2013 | Potency, µM (titrated, usually from 46.1 µM), for the others: top-dose activity, negative = less viability, usual class: cytotoxic | hit rate 1.6% among 360,000;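 also: NT is the 2HG producing partner of a matched IDH1 knockdown line; potency is read from the fitted curve at half-maximal effect; 0% = DMSO-treated cells and -100% = media-only wells without cells; nearly all actives have a fitted effect of over 55% in size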
#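 HT-1080-NT; 750 cells/well; 5% FBS RPMI; 48 h compound, 37 degrees C; CellTiter-Glo luminescence; curve fitting and curve-class assignment.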
# HT1080 IDH1KD tx: qHTS for induction of synthetic lethality in tumor cells producing 2HG: qHTS for the HT-1080-IDH1KD cell line. Potency, µM (doses to about 46.1 µM), for the others: at the top dose activity, negative = toxicity, usual class: cytotoxic. HT-1080 IDH1 knockdown viability, ATP luminescence, 48 h. hit rate 2% among 360,000. AID 686971, 2013;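 also: potency is read from the fitted curve at half-maximal effect; 0% = DMSO wells and -100% = cell-free medium wells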
#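 CellTiter-Glo luminescence after 48 h compound exposure at 37 degrees C of IDH1-knockdown HT-1080 cells in 5% FBS RPMI. %Activity scaled between DMSO wells and cell-free media wells, with curves fitted and assigned curve classes.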
# KB-V1 MDR tox: qHTS assay for MDR1-selective chemotherapeutics: Primary screen using the drug-selected MDR subline cells KB-V1. KB-V1 MDR cells viability, CellTiter-Glo, 72 h. AID 1347076, 2019. hit rate 3.4% among 400,000. Potency, µM (doses to about 46.1 µM), most hits filed as cytotoxic; also: potency is read from the fitted curve at half-maximal effect; nearly all actives have a fitted effect of over 60% in size
#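 Readout: CellTiter-Glo luminescence, 10 min after addition. Cells: KB-V1 MDR subline, 72 h at 37 degrees C with compound. Analysis: corrected, normalized data fitted to concentration-effect curves.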
# KB-3-1 cytotox: qHTS assay for MDR1-selective chemotherapeutics: Primary screen using the parental adenocarcinoma cell KB-3-1; KB-3-1 viability, CellTiter-Glo ATP luminescence, 72 h; Potency, µM (titrated, usually from 46.1 µM), actives largely listed as cytotoxic; hit rate 1.4% among 400,000; also: potency is read from the fitted curve at half-maximal effect; nearly all actives have a fitted effect of over 60% in size
#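 Cytotoxicity in the drug-sensitive parental line KB-3-1 was scored as loss of CellTiter-Glo luminescence following 72 h incubation with compound. Values come from curve fitting of normalized concentration-response data.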
# IL1B secr inh: qHTS for Inhibitors of Inflammasome Signaling: IL-1-beta AlphaLISA Primary Screen. THP-1 LPS/ATP IL-1B secretion, AlphaLISA, 16 h; stronger effect = lower value. activity change, % at 57.5 µM. hit rate 4.7% among 360,000; in the data active = activity change below about -50%; inconclusive = mostly about -30% to -49%
#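 Secreted IL-1B measured by AlphaLISA bead assay after 16 h compound exposure of THP-1 cells; compounds (final up to 57.5 uM) added 1 h before LPS (250 ng/mL) and ATP (1.25 mM) stimulation; lower signal means less secretion.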
# Numbers without * were called inactive; i = inactive; ? = inconclusive; . = not tested or not shown. A selection: hits, their analogues and other compounds. The true share with any hit is near 8.8%. Unless noted, calls follow the shape of the dose curve; as a rule, active = well fitted curve in the direction sought with a large enough effect; inconclusive = small, poorly fitted or top-dose-only effect, or another doubt; inactive = no such curve, though single readings can be large; an effect the other way counts as inactive or inconclusive. Unless noted, % is scaled to controls: 0 for no effect and ±100 for the full control effect.
SMILES,HT1080NT lethal,HT1080 IDH1KD tx,KB-V1 MDR tox,KB-3-1 cytotox,IL1B secr inh
O=C(Nc1cccc(Cl)c1)N1CCSc2cc(Cl)ccc21,2%,0%,18µM*,i,-18
COc1cccc2sc3ccc(NCCC4CCCN4C)cc3c(=O)c12 (stereo not drawn),-17%,-10%,i,i,-70*
Cc1ccccc1OCC(=O)NCC(=O)OC(c1ccccc1)c1ccccc1,.,.,i,i,.
O=[N+]([O-])c1ccc(CN2CCOCCOCCN(Cc3ccc([N+](=O)[O-])cc3)CCOCC2)cc1,-2%,?,?,i,-142*
O=C(Nc1ccc(-c2cn3ccccc3n2)cc1)c1cccs1,-29%,?,?,i,-93*
CCOC(=O)/C(=N/Nc1ccc(OC)cc1)N1CCCc2ccccc21,-15%,-14%,i,i,-53*
Cc1cc(C)cc(NC(=S)NCCSc2ccc(Cl)cc2)c1,?,?,i,i,-202*
CC1CCCN(S(=O)(=O)c2ccc(NC(=O)C3CC(=O)N(c4ccccc4)C3)cc2)C1 (stereo not drawn),-7%,-17%,?,i,?
Cc1ccc2nc(C)cc(C(=O)OCC(=O)c3ccc(Cl)c([N+](=O)[O-])c3)c2c1,-6%,-4%,i,i,-68*
O=C(NCC1CCCN(Cc2cccc(F)c2)C1)c1cccc2ccccc12 (stereo not drawn),1%,-9%,i,?,-29
Cc1ccc(N2C(=O)N(CC(=O)Nc3cc(Cl)ccc3C)C(=O)C2C)cc1 (stereo not drawn),-4%,-16%,?,i,-28
COc1cc(O)c(C(CC(=O)N2CCC(Cc3ccccc3)CC2)c2ccc(OC)c(OC)c2)c(OC)c1 (stereo not drawn),.,.,?,i,.
CCOC(=O)c1c(NC(=O)C2=C(C)NC(=S)NC2c2ccc(F)cc2F)sc(C)c1C (stereo not drawn),-16%,?,?,?,?
O=C1NCCc2c1[nH]c1ccccc21,6%,1%,6.5µM*,?,-11
OCCN1CCN(CC(O)COC(c2ccc(F)cc2)c2ccc(F)cc2)CC1 (stereo not drawn),0%,6%,i,i,-79*
CCC(Oc1ccccc1)C(=O)NCCOC (stereo not drawn),16%,17%,i,i,19
Cc1cccc(Cn2nnc3c2C(=O)c2ccccc2C3=O)c1,?,?,6.3µM*,?,11
Cc1cc(C)nc(-n2nc(C)c3c2NC(=O)CC3c2ccccc2OC(C)C)n1 (stereo not drawn),.,.,i,i,.
O=C1CC(c2ccc(Cl)cc2)CC(=O)C1CS(=O)(=O)c1ccccc1 (stereo not drawn),-7%,0%,i,i,-58*
CC(C)(O)CN(C(=O)C(c1ccccc1)c1ccccc1)C1CCCCC1,5%,13%,13µM*,i,-63*
CC1(C)Cc2ccccc2C(/C(=N/O)C(N)=O)=N1,-14%,2%,i,i,0
O=C1NC(c2ccc(O)cc2)Nc2ccccc21 (stereo not drawn),?,?,?,?,21
Cc1ccnc(NC(=S)N2CCN(c3ccc(Cl)cc3)CC2)c1,.,.,i,i,.
COc1ccc(C(=O)NCCc2nnc3ccc(SCC(=O)Nc4ccccc4F)nn23)cc1,0%,0%,.,.,-8
Cc1cc(S(=O)(=O)N2CCN(c3ccccc3F)CC2)ccc1-n1cnnn1,2%,-2%,21µM*,?,-53*
CCOC(=O)Cc1csc(NC(=O)Cc2ccccc2)n1,-7%,12%,?,i,6
O=C(/C=C/c1ccc(OC(F)F)cc1)Nc1cccc(S(=O)(=O)N2CCOCC2)c1,?,?,?,?,-65*
CCCCNc1c(-c2cccc(SC3CCCCC3)c2)nc2ccc(Cl)cn12,0%,-21%,?,?,-9
O=C(NC1=NCCS1)c1cc(-c2cccs2)nc2ccccc12,-1%,1%,i,i,-64*

# Screening data (PubChem)
